Only some compounds are listed: those with a hit (about 2.4% of all), similar ones and a draw of the others.
TRAIL sens C8 = sensitizes caspase-8 expressing cells to TRAIL. AID 624354. 360,000 compounds, 1% hits. inhibition (viability loss, TRAIL sensitization), % at 10 µM. NB7+C8 cells + TRAIL, ATPlite viability luminescence;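 active = compounds causing at least 50% loss of cell viability in the single-dose screen, relative to plate controls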
HSF1 inh = HSF1 inhibition; NIH3T3-HGL HSE-luciferase, MG132-induced, luminescence 8 h; stronger effect = lower value; AID 2098; 300,000 compounds, 0.77% hits; activity change, negative = inhibition, % at 7.5 µM (by protocol);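 active = more than half of replicate wells show activity change below -50%, luminescence cut by over half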;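 note: luciferase reports HSF-1 transcriptional activity via heat shock element; 0% = median of DMSO wells and -100% = zero luminescence signal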
STAT3 blocker = STAT3 signaling inhibition | U3A cells, IL-6 STAT3-luciferase reporter, luminescence; host cell line lacks STAT1 | 190,000 compounds, 0.89% hits | inhibition, % at 5.5 µM;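 active = inhibition above the mean inhibition across all screened compounds plus 3 SD, cut at about 44% in these data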;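 note: 0% = DMSO only wells and 100% = 100 µM nifuroxazide control wells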
STAT1 blocker = STAT1 signaling inhibition | inhibition, % at 5.5 µM | NIH 3T3 STAT1-luciferase reporter, IFN-gamma, luminescence | 200,000 compounds, 0.35% hits;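 active = inhibition above a set limit, the mean inhibition across all tested compounds plus 3 SD, cut at about 34% in these data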;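 note: 0% = IFN-gamma with DMSO and 100% = IFN-gamma with 300 µM nifuroxazide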
HSP90 refold inh = HSP90 refolding inhibition in rabbit reticulocyte lysate. luciferase refolding luminescence, 3 h. inhibition, % at 5.6 µM. 290,000 compounds, 0.91% hits;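 active = inhibition above the screen-wide mean plus 3 SD, computed separately per campaign, cut at about 16% in these data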;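 note: 0% = DMSO wells and 100% = 60 µM geldanamycin wells; inhibitors lower the luminescence because luciferase stays unfolded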
PPC-1+TRAIL kill = kills PPC-1 cancer cells in the presence of TRAIL; cell killing (% activity), % at 4 µM or 5 µM; PPC-1 cells + TRAIL, ATPLite viability luminescence; 220,000 compounds, 0.41% hits; AID 1443;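 active = cell killing above 50% in the first pass at 4 µM, then a duplicate retest at 5 µM averaging 50% or more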;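 note: plate controls were cells with TRAIL plus DMSO for no effect and medium-only wells lacking cells for full effect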
PPC1 cytotox = kills PPC-1 cells. cytotoxicity, % at 5 µM. PPC-1 viability, ATPlite luminescence, overnight. 1,200 compounds, 50% hits. shares compounds with PPC-1+TRAIL kill;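 active = reconfirmed compounds whose average cytotoxicity reaches 50% or more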;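 note: 0% = DMSO-treated cells and 100% = wells holding medium but no cells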
An asterisk follows results filed as active.

O=C1NCCc2onc(-c3ccc(Br)cc3)c21 was read as TRAIL sens C8 5.
Screening COC(=O)[C@@]12C[C@@H](CC(=O)N3CCN(C(=O)C4CC4)CC3)C(=O)N(CCc3ccc(OC)c(OC)c3)C1=CCC(C)(C)C2 returned TRAIL sens C8 -1.
CCCCN1C=CC(=C2C(=O)c3ccccc3C2=O)C=C1 was read as TRAIL sens C8 95*, HSF1 inh -82*, STAT3 blocker 112*, STAT1 blocker 95*, HSP90 refold inh 83*, PPC-1+TRAIL kill 96* and PPC1 cytotox 96*.
CC(C(=O)NCc1ccccc1)n1c(-c2ccc3c(c2)CCO3)nc2ccccc21 (stereo not given) was read as TRAIL sens C8 -17.
`CCOC1=C2CN(S(=O)(=O)c3ccc(C)cc3)C(c3ccc(C)cc3)CC2N(S(=O)(=O)c2ccc(C)cc2)C(c2ccccc2)C1` (stereo not given) gave TRAIL sens C8 7.
Screening CC1(C)CC(=O)C=C(NNC(=O)c2ccccc2O)C1 returned TRAIL sens C8 71*, HSF1 inh 0, STAT3 blocker 16, STAT1 blocker 1, HSP90 refold inh 5, PPC-1+TRAIL kill 79* and PPC1 cytotox 75*.
CCn1nnc(NC(=O)c2ccc(C(C)(C)C)cc2)n1 was read as TRAIL sens C8 78*, HSF1 inh 23, STAT3 blocker 25, STAT1 blocker -17, HSP90 refold inh 5, PPC-1+TRAIL kill 57* and PPC1 cytotox 42.
`O=C(CNC(=O)c1cccs1)c1ccc(F)cc1` gave TRAIL sens C8 41, HSF1 inh 10, STAT3 blocker 39, STAT1 blocker -23, HSP90 refold inh 9 and PPC-1+TRAIL kill 21.
`O=c1ccn([C@@H]2O[C@H](CNCc3cccn3-c3nccs3)[C@@H](O)[C@H]2O)c(=O)[nH]1` gave TRAIL sens C8 -7.
Screening Nc1c([N+](=O)[O-])cc2c3c(cccc13)CC2 returned TRAIL sens C8 1.
`CN(C)S(=O)(=O)c1ccc(C(=O)OCCN=C2NS(=O)(=O)c3ccccc32)cc1` gave TRAIL sens C8 -4, HSF1 inh 3 and HSP90 refold inh -5.
CC1CCCN(c2ncnc3c2cnn3-c2ccc(Cl)cc2)C1 (stereo not given) was read as TRAIL sens C8 87*, HSF1 inh -90*, PPC-1+TRAIL kill 79* and PPC1 cytotox 79*.
`C/C=C/c1ccc(OCC(=O)Nc2ccncc2)c(OC)c1` gave TRAIL sens C8 16, HSF1 inh -3 and HSP90 refold inh -3.
Cc1nc2c(OCc3ccc(C(F)(F)F)cc3)cccn2c1N(C)CC1CC1 was read as TRAIL sens C8 30.
CN1C(=O)[C@H]2[C@@H](c3ccc(C(F)(F)F)cc3)N[C@]3(CCCN(Cc4ccco4)C3=O)[C@H]2C1=O was read as TRAIL sens C8 -9.
Screening CCCCOc1ccc(S(=O)(=O)NC(=O)C2(C)CCN2C(=O)c2c(C)noc2C)cc1 (stereo not given) returned TRAIL sens C8 -3.
For N#CCCN(C(=O)CSc1ncccn1)c1ccc2c(c1)OCCO2 the results were TRAIL sens C8 7.
For CN1CCN(CCCNC(=O)c2nnc(Cc3c(F)cccc3Cl)o2)CC1 the results were TRAIL sens C8 3, HSF1 inh -1, STAT3 blocker -2, STAT1 blocker -4, HSP90 refold inh 6, PPC-1+TRAIL kill 7 and PPC1 cytotox 16.
Screening O=C1/C(=C/c2ccc(O)cc2)CCc2ccc([N+](=O)[O-])cc21 returned TRAIL sens C8 24, HSF1 inh 9, STAT3 blocker 5, STAT1 blocker 5, HSP90 refold inh 0 and PPC-1+TRAIL kill 17.
Screening N#CC1=C(N)Oc2n[nH]c(-c3cccs3)c2C1c1cccnc1 (stereo not given) returned TRAIL sens C8 -15, HSF1 inh -7, STAT3 blocker 18, STAT1 blocker 11, HSP90 refold inh 14 and PPC-1+TRAIL kill 12.
Screening CCOc1ccccc1CN1[C@@H](c2ccc(OC)cc2)CC(C(=O)OC)(C(=O)OC)[C@H]1c1ccccc1 returned TRAIL sens C8 22.
Screening Cc1cc(C)nc(N2CCCC(C(=O)NCc3cccs3)C2)n1 (stereo not given) returned TRAIL sens C8 -9, HSF1 inh 1, STAT3 blocker -6, STAT1 blocker -2, HSP90 refold inh 0 and PPC-1+TRAIL kill 7.
COc1ccc(-c2noc(C3CCCN(C(=O)c4ccccc4)C3)n2)cc1 (stereo not given) was read as TRAIL sens C8 -1, HSF1 inh 22, HSP90 refold inh -5 and PPC-1+TRAIL kill 0.
Screening CCCC(C)NC(=O)c1nc(-c2ccccc2)n(-c2ccccc2)n1 (stereo not given) returned TRAIL sens C8 17, HSF1 inh -4, STAT3 blocker 8, STAT1 blocker 1, HSP90 refold inh 2, PPC-1+TRAIL kill -8 and PPC1 cytotox 4.
COC(=O)C1C(=O)c2c([nH]c(C(=O)OCCOC(C)C)c2C)CC1C (stereo not given) was read as HSF1 inh 6, STAT3 blocker -4, STAT1 blocker -9, HSP90 refold inh 8, PPC-1+TRAIL kill -9 and PPC1 cytotox -2.
`CCCS(=O)(=O)NC(=O)C1(C)CCN(C(=O)c2cccs2)C1` (stereo not given) gave TRAIL sens C8 -6.
COCC(C)n1c(C)cc(C(=O)COC(=O)c2ccc(N3CCCC3=O)cc2)c1C (stereo not given) was read as TRAIL sens C8 7, HSF1 inh -6, STAT3 blocker 22, STAT1 blocker 1, HSP90 refold inh 3, PPC-1+TRAIL kill -8 and PPC1 cytotox 3.
For C/C(=N\Nc1cccc2cccnc12)c1ccccn1 the results were TRAIL sens C8 75*, HSF1 inh 15, STAT3 blocker 68*, STAT1 blocker 41*, HSP90 refold inh 7, PPC-1+TRAIL kill 48 and PPC1 cytotox 44.
CCCCCCC(=O)Nc1nc(C)c(-c2csc(Nc3cc(Cl)ccc3C)n2)s1 was read as TRAIL sens C8 7, HSF1 inh 7, STAT3 blocker 5, STAT1 blocker 12, HSP90 refold inh 5 and PPC-1+TRAIL kill 8.
`c1cncc(-c2nc3cc4ccccc4cc3[nH]2)c1` gave TRAIL sens C8 66*, HSF1 inh 13, STAT3 blocker 13, STAT1 blocker -62, HSP90 refold inh 2, PPC-1+TRAIL kill 61* and PPC1 cytotox 66*.
`CCOC(=O)[C@]12CCCC=C1N(Cc1ccc3c(c1)OCO3)C(=O)[C@H](CC(=O)NCCc1ccccc1OC)C2` gave TRAIL sens C8 2.
For CC(=O)Cc1cc(O)c2ccccc2c1OC(=O)c1ccccc1 the results were TRAIL sens C8 3, HSF1 inh 19, STAT3 blocker -4, STAT1 blocker -1, HSP90 refold inh 6, PPC-1+TRAIL kill 12 and PPC1 cytotox 11.

Source: PubChem BioAssay
